# Assay results taken from PubChem BioAssay AID1159580 (chemical genetic matrix, 2015).
# Where “and” joins values, the source holds several entries; their conditions need not be identical. Equal values may be shown once. In all, about 5,500 compounds went through this assay and about 2,000 (36%) were called active. Another 18% or so got no clear call; they are omitted. The list shows a part of the results. Unmarked numbers belong to inactive results. Cut-off read from the data, not from the text of the source: active = normalized growth mostly below about 0.91 (no sharp cut-off); inconclusive = no clear call, values can overlap the other calls; inactive = mostly above about 0.92.
# Test: chemical genetic growth profiling, strain panel (AID 1159580);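 note: tested at 20 µM; growth read once vehicle control cultures reached saturation at 30 °C; 1 = growth at the plate median or of vehicle wells; lower values mean less growth of the strain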
# Conditions: growth OD
compound,measurement,setting,value
O=C(CCCN1CCC2(CC1)C(=O)NCN2c1ccccc1)c1ccc(F)cc1,normalized growth,"S. cerevisiae deletion strains, locus YKL009W, strain mrt4, hits give low values",0.977
same,normalized growth,"S. cerevisiae deletion strains, locus YKL068W, hits give low values",0.99
same,normalized growth,"S. cerevisiae deletion strains, locus YKL085W, strain MDH1 (second series), hits give low values",0.986
same,normalized growth,"S. cerevisiae deletion strains, locus YKL085W, strain MDH1, hits give low values",0.986
same,normalized growth,"S. cerevisiae deletion strains, locus YKL160W, strain elf1, hits give low values",0.946
same,normalized growth,"S. cerevisiae deletion strains, locus YKL190W, strain CNB1, hits give low values",0.99
same,normalized growth,"S. cerevisiae deletion strains, locus YKR001C, strain vps1, hits give low values",0.999
same,normalized growth,"S. cerevisiae deletion strains, locus YKR026C, strain gcn3, hits give low values",0.985
same,normalized growth,"S. cerevisiae deletion strains, locus YKR091W, strain srl3, hits give low values",0.97
same,normalized growth,"S. cerevisiae deletion strains, locus YLL001W, strain dnm1, hits give low values",1.01
same,normalized growth,"S. cerevisiae deletion strains, locus YLL026W, hits give low values",0.978
same,normalized growth,"S. cerevisiae deletion strains, locus YLL041C, strain sdh2, hits give low values",0.988
same,normalized growth,"S. cerevisiae deletion strains, locus YLR027C, strain aat2, hits give low values",0.99
same,normalized growth,"S. cerevisiae deletion strains, locus YLR039C, strain RIC1, hits give low values",0.995
same,normalized growth,"S. cerevisiae deletion strains, locus YLR058C, strain SHM2, hits give low values",0.975
same,normalized growth,"S. cerevisiae deletion strains, locus YLR102C, strain apc9, hits give low values",0.995
same,normalized growth,"S. cerevisiae deletion strains, locus YLR113W, strain HOG1, hits give low values",1.01
same,normalized growth,"S. cerevisiae deletion strains, locus YLR221C, strain rsa3, hits give low values",1.02
same,normalized growth,"S. cerevisiae deletion strains, locus YLR258W, strain gsy2, hits give low values",0.986
same,normalized growth,"S. cerevisiae deletion strains, locus YLR262C, strain YPT6 (second series), hits give low values",0.995
same,normalized growth,"S. cerevisiae deletion strains, locus YLR262C, strain YPT6, hits give low values",0.955
same,normalized growth,"S. cerevisiae deletion strains, locus YLR268W, strain sec22, hits give low values",0.93
same,normalized growth,"S. cerevisiae deletion strains, locus YLR320W, strain mms22, hits give low values",0.993
same,normalized growth,"S. cerevisiae deletion strains, locus YLR330W, strain CHS5, hits give low values",1
same,normalized growth,"S. cerevisiae deletion strains, locus YLR342W, strain FKS1 (second series), hits give low values",1.04
same,normalized growth,"S. cerevisiae deletion strains, locus YLR342W, strain FKS1, hits give low values",0.972
same,normalized growth,"S. cerevisiae deletion strains, locus YLR357W, strain rsc2, hits give low values",0.953
same,normalized growth,"S. cerevisiae deletion strains, locus YLR370C, strain arc18, hits give low values",0.98
same,normalized growth,"S. cerevisiae deletion strains, locus YLR371W, strain rom2, hits give low values",0.991
same,normalized growth,"S. cerevisiae deletion strains, locus YLR384C, strain iki3, hits give low values",0.982
same,normalized growth,"S. cerevisiae deletion strains, locus YLR418C, strain cdc73, hits give low values",0.976
same,normalized growth,"S. cerevisiae deletion strains, locus YML016C, strain PPZ1, hits give low values",0.995
same,normalized growth,"S. cerevisiae deletion strains, locus YML032C, strain rad52, hits give low values",0.991
same,normalized growth,"S. cerevisiae deletion strains, locus YML120C, strain ndi1, hits give low values",0.984
same,normalized growth,"S. cerevisiae deletion strains, locus YML124C, strain tub3, hits give low values",0.989
same,normalized growth,"S. cerevisiae deletion strains, locus YMR058W, strain fet3, hits give low values",0.987
same,normalized growth,"S. cerevisiae deletion strains, locus YMR078C, strain ctf18, hits give low values",0.985
same,normalized growth,"S. cerevisiae deletion strains, locus YMR125W, strain sto1, hits give low values",1
same,normalized growth,"S. cerevisiae deletion strains, locus YMR129W, hits give low values",0.965
same,normalized growth,"S. cerevisiae deletion strains, locus YMR205C, strain PFK2, hits give low values",1.05
same,normalized growth,"S. cerevisiae deletion strains, locus YMR223W, strain ubp8, hits give low values",0.992
same,normalized growth,"S. cerevisiae deletion strains, locus YMR231W, strain pep5, hits give low values",0.988
same,normalized growth,"S. cerevisiae deletion strains, locus YMR307W, strain GAS1, hits give low values",1.08 and 1.02
same,normalized growth,"S. cerevisiae deletion strains, locus YNL067W, strain RPL9B, hits give low values",0.985
same,normalized growth,"S. cerevisiae deletion strains, locus YNL071W, strain lat1, hits give low values",0.995
same,normalized growth,"S. cerevisiae deletion strains, locus YNL128W, strain TEP1, hits give low values",0.989
same,normalized growth,"S. cerevisiae deletion strains, locus YNL153C, strain GIM3, hits give low values",0.969
same,normalized growth,"S. cerevisiae deletion strains, locus YNL175C, strain NOP13, hits give low values",1.01
same,normalized growth,"S. cerevisiae deletion strains, locus YNL183C, strain NPR1, hits give low values",0.934
same,normalized growth,"S. cerevisiae deletion strains, locus YNL197C, strain WHI3, hits give low values",1.01
same,normalized growth,"S. cerevisiae deletion strains, locus YNL209W, strain ssb2, hits give low values",0.998
same,normalized growth,"S. cerevisiae deletion strains, locus YNL224C, strain SQS1, hits give low values",1.01
same,normalized growth,"S. cerevisiae deletion strains, locus YNL233W, strain BNI4, hits give low values",0.994
same,normalized growth,"S. cerevisiae deletion strains, locus YNL248C, strain rpa49, hits give low values",0.928
same,normalized growth,"S. cerevisiae deletion strains, locus YNL250W, strain rad50, hits give low values",0.972
same,normalized growth,"S. cerevisiae deletion strains, locus YNL271C, strain bni1, hits give low values",1
same,normalized growth,"S. cerevisiae deletion strains, locus YNL298W, strain CLA4, hits give low values",0.999
same,normalized growth,"S. cerevisiae deletion strains, locus YNL307C, strain MCK1, hits give low values",0.989
same,normalized growth,"S. cerevisiae deletion strains, locus YNL322C, strain KRE1 (second series), hits give low values",0.968
same,normalized growth,"S. cerevisiae deletion strains, locus YNL322C, strain KRE1, hits give low values",0.999
same,normalized growth,"S. cerevisiae deletion strains, locus YNR049C, strain mso1, hits give low values",0.955
same,normalized growth,"S. cerevisiae deletion strains, locus YNR052C, strain pop2, hits give low values",0.999
same,normalized growth,"S. cerevisiae deletion strains, locus YOL006C, strain TOP1, hits give low values",0.903
same,normalized growth,"S. cerevisiae deletion strains, locus YOL012C, strain htz1",1.37
same,normalized growth,"S. cerevisiae deletion strains, locus YOL147C, strain pex11, hits give low values",0.999
same,normalized growth,"S. cerevisiae deletion strains, locus YOR001W, strain rrp6, hits give low values",0.984
same,normalized growth,"S. cerevisiae deletion strains, locus YOR061W, strain CKA2, hits give low values",0.964
same,normalized growth,"S. cerevisiae deletion strains, locus YOR069W, strain VPS5, hits give low values",0.999
same,normalized growth,"S. cerevisiae deletion strains, locus YOR070C, strain gyp1, hits give low values",0.986
same,normalized growth,"S. cerevisiae deletion strains, locus YOR080W, strain dia2, hits give low values",0.96
same,normalized growth,"S. cerevisiae deletion strains, locus YOR083W, strain WHI5 (second series), hits give low values",1.03
same,normalized growth,"S. cerevisiae deletion strains, locus YOR083W, strain WHI5, hits give low values",0.879 (active)
same,normalized growth,"S. cerevisiae deletion strains, locus YOR106W, strain vam3, hits give low values",0.959
same,normalized growth,"S. cerevisiae deletion strains, locus YOR136W, strain idh2, hits give low values",0.98
same,normalized growth,"S. cerevisiae deletion strains, locus YOR144C, strain elg1, hits give low values",0.994
same,normalized growth,"S. cerevisiae deletion strains, locus YOR184W, strain ser1, hits give low values",0.983
same,normalized growth,"S. cerevisiae deletion strains, locus YOR231W, strain MKK1, hits give low values",1
same,normalized growth,"S. cerevisiae deletion strains, locus YOR265W, strain rbl2, hits give low values",0.956
same,normalized growth,"S. cerevisiae deletion strains, locus YOR270C, strain vph1, hits give low values",0.972
same,normalized growth,"S. cerevisiae deletion strains, locus YOR290C, strain snf2, hits give low values",0.944
same,normalized growth,"S. cerevisiae deletion strains, locus YOR316C, strain cot1, hits give low values",0.986
same,normalized growth,"S. cerevisiae deletion strains, locus YPL051W, strain arl3, hits give low values",0.974
same,normalized growth,"S. cerevisiae deletion strains, locus YPL055C, strain LGE1, hits give low values",0.909 and 0.983
same,normalized growth,"S. cerevisiae deletion strains, locus YPL078C, strain atp4, hits give low values",0.964
same,normalized growth,"S. cerevisiae deletion strains, locus YPL106C, strain sse1, hits give low values",0.965
same,normalized growth,"S. cerevisiae deletion strains, locus YPL240C, strain hsp82, hits give low values",0.99
same,normalized growth,"S. cerevisiae deletion strains, locus YPL241C, strain CIN2, hits give low values",1.01
same,normalized growth,"S. cerevisiae deletion strains, locus YPL256C, strain CLN2, hits give low values",1.02
same,normalized growth,"S. cerevisiae deletion strains, locus YPR119W, strain clb2, hits give low values",0.987
same,normalized growth,"S. cerevisiae deletion strains, locus YPR141C, strain kar3, hits give low values",1
same,normalized growth,"S. cerevisiae deletion strains, locus YPR163C, strain tif3, hits give low values",1
same,normalized growth,"S. cerevisiae deletion strains, locus YPR167C, strain met16, hits give low values",0.999
same,normalized growth,"S. cerevisiae deletion strains, strain wtn01, hits give low values",0.987
same,normalized growth,"S. cerevisiae strains, strain wild type, hits give low values",0.99
